Measurements as given in the supplement of paper PMC11732987, “Enantioselective OTUD7B fragment discovery through chemoproteomics screening and high-throughput optimisation” (Communications Chemistry, 2025).

Assays:
Assay in all cases: log2 ratio of Biotin-Ahx-Ub-VS probe labelling (fragment/DMSO); higher = less target engagement (more negative = stronger competition), active = hit call of the paper (q ≤ 0.05, log2 ratio ≤ -1)
Details in all cases: compound concentration: 200 uM; treatment time: 3 h
[1] = biological target: USP34 (UniProt Q70CQ2)
Procedure, shortened: (§1)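 HEK293T lysate, 495 µg per sample in Tris/CHAPS/IGEPAL buffer with protease inhibitors, was treated in triplicate with fragment at 200 µM or vehicle for 3 h and then with Biotin-Ahx-Ub-VS at 0.5 µM final for 1 h. Labelled DUBs were NeutrAvidin-enriched, digested with LysC and trypsin, and run by diaPASEF LC-MS/MS. Spectronaut label-free quantities were global-median-normalised, and values are average log2 fragment/vehicle ratios by unpaired t-test on proteins with ≥2 unique peptides.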

[2] = biological target: T1, USP36 (UniProt Q9P275)
T1 sequence (whole entry): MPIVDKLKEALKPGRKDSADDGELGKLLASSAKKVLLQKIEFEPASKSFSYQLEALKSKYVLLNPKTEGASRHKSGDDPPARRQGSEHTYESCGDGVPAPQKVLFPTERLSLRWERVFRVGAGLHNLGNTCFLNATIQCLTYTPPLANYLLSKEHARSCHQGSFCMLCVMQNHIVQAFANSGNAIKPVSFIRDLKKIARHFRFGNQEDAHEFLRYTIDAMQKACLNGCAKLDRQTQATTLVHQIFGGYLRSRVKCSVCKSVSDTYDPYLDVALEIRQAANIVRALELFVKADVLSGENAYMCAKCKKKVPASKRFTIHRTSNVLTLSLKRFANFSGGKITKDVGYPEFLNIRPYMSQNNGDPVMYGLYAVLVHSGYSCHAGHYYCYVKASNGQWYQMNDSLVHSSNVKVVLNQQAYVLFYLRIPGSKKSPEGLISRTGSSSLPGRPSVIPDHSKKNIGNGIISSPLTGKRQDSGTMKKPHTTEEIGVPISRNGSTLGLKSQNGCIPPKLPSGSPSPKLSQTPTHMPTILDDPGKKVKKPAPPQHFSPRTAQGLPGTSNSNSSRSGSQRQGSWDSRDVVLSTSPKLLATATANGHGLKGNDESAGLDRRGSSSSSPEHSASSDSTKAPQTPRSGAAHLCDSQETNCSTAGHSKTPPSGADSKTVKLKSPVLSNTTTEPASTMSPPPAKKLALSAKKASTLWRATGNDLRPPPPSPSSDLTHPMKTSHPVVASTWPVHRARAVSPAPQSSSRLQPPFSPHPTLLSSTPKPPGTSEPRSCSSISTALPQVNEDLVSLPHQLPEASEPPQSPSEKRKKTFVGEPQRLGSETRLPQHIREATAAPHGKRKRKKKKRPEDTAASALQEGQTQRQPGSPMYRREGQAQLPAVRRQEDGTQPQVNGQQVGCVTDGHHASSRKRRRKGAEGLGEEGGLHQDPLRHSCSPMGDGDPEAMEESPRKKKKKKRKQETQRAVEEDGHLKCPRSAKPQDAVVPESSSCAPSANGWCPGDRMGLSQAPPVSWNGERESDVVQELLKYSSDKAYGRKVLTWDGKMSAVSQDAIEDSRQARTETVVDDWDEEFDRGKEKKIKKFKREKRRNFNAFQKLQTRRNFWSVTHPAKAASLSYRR
Procedure, shortened: as §1

[3] = biological target: T2, USP38 (UniProt Q8NB14)
T2 sequence (whole entry): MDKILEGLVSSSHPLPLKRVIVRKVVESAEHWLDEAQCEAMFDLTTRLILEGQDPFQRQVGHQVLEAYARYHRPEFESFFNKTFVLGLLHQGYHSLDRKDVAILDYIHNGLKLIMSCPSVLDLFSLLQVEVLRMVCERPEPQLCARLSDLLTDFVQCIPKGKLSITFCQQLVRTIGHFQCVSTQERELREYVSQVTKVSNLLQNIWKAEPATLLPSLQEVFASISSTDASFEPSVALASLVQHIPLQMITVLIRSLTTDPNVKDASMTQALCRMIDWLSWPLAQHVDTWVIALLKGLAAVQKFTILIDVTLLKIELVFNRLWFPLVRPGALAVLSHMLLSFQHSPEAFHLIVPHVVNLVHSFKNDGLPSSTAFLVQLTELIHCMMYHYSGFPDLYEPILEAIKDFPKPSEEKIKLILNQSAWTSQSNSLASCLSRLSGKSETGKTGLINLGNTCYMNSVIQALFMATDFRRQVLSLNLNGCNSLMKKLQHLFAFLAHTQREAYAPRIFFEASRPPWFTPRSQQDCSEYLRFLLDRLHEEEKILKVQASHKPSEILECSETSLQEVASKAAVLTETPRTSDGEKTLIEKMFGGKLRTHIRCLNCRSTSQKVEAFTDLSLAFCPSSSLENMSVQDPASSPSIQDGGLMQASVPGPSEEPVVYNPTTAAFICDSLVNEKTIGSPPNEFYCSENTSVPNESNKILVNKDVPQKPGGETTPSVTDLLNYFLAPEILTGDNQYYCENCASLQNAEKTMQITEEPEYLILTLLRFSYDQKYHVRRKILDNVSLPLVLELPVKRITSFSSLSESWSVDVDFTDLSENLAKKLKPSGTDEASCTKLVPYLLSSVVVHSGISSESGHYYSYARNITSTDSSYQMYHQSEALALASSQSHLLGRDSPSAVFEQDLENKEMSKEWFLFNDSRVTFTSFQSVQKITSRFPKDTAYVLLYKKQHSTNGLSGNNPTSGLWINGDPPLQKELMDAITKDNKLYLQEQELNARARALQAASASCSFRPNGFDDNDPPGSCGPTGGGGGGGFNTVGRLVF
Procedure, shortened: as §1

[4] = biological target: T3, USP39 (UniProt Q53GS9)
T3 sequence (whole entry): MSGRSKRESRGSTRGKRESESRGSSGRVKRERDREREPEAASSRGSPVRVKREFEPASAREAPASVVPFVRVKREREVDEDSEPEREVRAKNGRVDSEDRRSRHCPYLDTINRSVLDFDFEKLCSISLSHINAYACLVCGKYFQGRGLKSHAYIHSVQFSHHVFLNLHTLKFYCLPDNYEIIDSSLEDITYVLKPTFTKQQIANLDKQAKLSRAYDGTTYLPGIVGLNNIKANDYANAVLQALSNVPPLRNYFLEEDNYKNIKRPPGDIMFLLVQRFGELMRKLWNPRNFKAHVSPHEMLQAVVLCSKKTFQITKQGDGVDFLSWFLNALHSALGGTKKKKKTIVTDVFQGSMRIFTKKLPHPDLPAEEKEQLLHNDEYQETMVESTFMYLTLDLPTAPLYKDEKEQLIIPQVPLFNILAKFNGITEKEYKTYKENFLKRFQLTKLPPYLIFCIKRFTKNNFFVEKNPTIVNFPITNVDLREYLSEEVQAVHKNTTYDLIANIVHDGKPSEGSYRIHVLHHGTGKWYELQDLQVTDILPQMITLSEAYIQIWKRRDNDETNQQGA
Procedure, shortened: as §1

[5] = biological target: T4, USP4 (UniProt Q13107)
T4 sequence (whole entry): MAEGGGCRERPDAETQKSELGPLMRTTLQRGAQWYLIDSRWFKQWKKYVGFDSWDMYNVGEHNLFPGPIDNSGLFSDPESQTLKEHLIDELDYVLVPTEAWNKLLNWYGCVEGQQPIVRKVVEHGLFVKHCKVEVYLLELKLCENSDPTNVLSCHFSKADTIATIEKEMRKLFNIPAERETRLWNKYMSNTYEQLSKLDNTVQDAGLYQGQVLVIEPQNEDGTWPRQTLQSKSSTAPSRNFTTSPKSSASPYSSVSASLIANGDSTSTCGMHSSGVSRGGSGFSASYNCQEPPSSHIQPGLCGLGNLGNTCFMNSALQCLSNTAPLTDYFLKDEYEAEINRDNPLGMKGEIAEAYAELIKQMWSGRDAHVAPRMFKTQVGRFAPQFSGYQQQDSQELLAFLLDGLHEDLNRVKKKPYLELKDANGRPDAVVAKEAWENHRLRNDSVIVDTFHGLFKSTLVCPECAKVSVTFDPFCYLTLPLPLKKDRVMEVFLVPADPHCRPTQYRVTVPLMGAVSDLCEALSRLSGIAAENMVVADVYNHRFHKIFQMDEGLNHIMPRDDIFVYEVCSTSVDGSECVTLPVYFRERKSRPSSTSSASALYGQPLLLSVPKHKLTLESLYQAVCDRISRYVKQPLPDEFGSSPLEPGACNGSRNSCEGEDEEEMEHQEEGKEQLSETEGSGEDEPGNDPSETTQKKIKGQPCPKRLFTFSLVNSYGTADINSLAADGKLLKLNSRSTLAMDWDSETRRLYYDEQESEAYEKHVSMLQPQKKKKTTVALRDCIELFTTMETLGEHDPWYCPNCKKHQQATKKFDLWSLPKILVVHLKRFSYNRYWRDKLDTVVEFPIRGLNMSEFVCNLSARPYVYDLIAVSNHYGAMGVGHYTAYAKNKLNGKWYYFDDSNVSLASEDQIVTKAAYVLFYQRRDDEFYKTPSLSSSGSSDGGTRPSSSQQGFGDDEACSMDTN
Procedure, shortened: as §1

Measured: log2 ratio of Biotin-Ahx-Ub-VS probe labelling

Sequence of USP34 (Q70CQ2 whole entry, the tested form may be a part): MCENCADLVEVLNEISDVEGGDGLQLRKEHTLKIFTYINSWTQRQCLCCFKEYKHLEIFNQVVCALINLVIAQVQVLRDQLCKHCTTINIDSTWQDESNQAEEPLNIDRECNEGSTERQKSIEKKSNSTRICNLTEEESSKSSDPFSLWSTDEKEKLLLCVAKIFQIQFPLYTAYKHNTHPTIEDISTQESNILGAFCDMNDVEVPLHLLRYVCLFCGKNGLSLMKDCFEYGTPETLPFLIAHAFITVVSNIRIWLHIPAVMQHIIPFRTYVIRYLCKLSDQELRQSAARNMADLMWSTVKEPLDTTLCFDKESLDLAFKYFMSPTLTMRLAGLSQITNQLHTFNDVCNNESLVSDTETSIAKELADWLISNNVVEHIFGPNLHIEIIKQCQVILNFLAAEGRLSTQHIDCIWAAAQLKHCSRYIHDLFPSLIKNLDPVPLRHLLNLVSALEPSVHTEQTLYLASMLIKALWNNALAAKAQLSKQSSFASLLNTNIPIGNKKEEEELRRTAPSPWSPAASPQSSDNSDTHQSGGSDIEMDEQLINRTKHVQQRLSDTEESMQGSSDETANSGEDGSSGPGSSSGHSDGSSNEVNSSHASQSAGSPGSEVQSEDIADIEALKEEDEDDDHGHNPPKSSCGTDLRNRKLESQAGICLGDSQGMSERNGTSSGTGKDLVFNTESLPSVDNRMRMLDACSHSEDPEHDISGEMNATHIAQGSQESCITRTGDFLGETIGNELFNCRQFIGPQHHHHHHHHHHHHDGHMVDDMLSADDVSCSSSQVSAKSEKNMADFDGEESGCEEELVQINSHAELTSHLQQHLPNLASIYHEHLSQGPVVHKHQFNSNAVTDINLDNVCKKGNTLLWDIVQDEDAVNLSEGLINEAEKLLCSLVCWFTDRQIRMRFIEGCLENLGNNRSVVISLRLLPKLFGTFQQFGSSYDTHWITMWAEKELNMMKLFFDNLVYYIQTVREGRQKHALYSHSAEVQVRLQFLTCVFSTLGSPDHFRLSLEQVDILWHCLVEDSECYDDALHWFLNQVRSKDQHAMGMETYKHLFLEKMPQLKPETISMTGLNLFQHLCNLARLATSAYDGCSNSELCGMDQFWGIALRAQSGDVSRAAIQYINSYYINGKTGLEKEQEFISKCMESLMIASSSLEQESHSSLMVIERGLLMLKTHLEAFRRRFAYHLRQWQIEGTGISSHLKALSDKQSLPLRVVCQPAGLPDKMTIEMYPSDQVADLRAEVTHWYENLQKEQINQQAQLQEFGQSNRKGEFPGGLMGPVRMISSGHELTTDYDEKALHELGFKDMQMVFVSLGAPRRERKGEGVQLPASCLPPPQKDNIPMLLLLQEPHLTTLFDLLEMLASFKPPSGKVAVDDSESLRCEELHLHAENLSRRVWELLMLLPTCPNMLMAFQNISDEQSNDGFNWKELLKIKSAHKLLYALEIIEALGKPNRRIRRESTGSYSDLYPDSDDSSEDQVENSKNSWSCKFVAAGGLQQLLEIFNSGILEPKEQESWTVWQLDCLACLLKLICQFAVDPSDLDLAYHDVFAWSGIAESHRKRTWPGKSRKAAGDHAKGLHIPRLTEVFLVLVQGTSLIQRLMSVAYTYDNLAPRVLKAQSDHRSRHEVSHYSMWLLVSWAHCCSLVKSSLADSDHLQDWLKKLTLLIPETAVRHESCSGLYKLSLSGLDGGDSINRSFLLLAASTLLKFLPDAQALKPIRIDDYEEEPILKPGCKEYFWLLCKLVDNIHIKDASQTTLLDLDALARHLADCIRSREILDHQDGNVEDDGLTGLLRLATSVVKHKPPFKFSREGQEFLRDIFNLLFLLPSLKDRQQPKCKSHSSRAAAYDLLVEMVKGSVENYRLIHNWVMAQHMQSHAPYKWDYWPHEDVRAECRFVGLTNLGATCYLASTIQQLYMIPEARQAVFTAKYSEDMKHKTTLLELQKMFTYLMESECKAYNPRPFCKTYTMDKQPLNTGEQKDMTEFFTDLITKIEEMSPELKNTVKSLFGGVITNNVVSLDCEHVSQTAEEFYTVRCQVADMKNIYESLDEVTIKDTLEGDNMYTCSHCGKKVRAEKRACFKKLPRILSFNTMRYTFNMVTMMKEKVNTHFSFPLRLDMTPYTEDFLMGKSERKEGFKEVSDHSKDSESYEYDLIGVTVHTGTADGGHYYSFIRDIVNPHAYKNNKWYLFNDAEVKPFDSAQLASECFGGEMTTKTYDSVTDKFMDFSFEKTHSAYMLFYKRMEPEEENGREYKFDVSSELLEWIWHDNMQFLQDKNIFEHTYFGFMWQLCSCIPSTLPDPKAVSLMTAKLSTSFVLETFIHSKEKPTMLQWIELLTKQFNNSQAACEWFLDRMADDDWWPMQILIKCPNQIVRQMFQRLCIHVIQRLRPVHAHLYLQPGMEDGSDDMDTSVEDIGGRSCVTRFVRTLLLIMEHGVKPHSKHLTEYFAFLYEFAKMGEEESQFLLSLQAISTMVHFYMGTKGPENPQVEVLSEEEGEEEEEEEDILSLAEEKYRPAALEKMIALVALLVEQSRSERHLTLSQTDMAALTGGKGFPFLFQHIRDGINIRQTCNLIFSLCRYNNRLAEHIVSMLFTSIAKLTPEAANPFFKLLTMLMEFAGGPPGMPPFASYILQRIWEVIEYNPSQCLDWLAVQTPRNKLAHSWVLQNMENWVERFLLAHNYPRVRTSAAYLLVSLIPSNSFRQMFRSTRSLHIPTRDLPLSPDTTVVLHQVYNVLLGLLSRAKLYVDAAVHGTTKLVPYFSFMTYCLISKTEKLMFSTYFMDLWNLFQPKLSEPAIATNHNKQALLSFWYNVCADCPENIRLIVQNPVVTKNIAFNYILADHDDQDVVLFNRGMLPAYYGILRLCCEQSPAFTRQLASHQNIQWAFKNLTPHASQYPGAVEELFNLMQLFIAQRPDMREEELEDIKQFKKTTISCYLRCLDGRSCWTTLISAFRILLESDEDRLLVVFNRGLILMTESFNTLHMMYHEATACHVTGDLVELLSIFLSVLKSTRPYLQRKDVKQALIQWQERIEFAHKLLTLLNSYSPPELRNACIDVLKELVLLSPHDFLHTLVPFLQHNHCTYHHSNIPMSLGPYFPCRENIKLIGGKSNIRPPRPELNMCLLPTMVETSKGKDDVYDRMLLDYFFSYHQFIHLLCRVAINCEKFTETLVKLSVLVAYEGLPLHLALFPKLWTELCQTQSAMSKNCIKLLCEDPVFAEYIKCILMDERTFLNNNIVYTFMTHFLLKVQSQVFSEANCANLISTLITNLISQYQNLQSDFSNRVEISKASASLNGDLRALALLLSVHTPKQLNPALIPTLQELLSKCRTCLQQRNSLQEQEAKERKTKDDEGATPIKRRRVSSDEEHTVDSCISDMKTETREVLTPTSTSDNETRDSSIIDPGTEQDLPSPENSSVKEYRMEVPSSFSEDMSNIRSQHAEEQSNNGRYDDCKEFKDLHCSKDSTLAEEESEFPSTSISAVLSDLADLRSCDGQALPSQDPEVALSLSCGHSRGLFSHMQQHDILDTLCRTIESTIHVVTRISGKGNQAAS

O=C(CCl)Nc1cc2c(cc1Cl)OCCO2
inactive: [1] -0.393 | [2] 0.206 | [3] -0.183 | [4] -0.137 | [5] 0.122
